According to the supplement of paper PMC11018630:
Structures can show the parent of a compound that is named as a salt. ± gives the standard deviation of the averaged measurements.

Tested on: RDEB dermal fibroblasts EB119
Test: day of extracellular matrix detachment from plate (days); higher = delayed detachment (less fibrotic matrix)
Conditions: compound concentration: 10 uM

| SMILES | day of extracellular matrix detachment from plate |
| --- | --- |
| N=C(N)NN [Aminoguanidine (hydrochloride)] | 26.3 ± 1.1 |
| Cc1ccc(-n2nccn2)c(C(=O)N2CCN(c3nc4cc(Cl)ccc4o3)CC[C@H]2C)c1 [Suvorexant (MK-4305)] | 25 |
| CCN(C)C(=O)Oc1cccc([C@H](C)N(C)C)c1 [Rivastigmine] | 30.3 ± 2.9 |
